In ChEMBL document CHEMBL3988442, “University of Dundee, Small-Polar-MMV Screening Library” (2021):
For some assays here: Measured potencies and affinities stand elsewhere.

What was measured:
Design in all cases: scale not given: direction of the effect not stated beside the values
[1] = molecular target: Protein translocase subunit SecA (Escherichia coli (strain K12)) (UniProt P10408); assay: Assay to Identify E. coli SecA ATPase Inhibitors; assay type: functional; conditions: 30 µM
[2] = molecular target: T1, Ubiquitin-activating enzyme e1, putative (Leishmania donovani (strain BPK282A1)) (UniProt E9BSI1); assay: Leishmania donovani Ubiquitin Activating Enzyme (LdE1); assay type: functional; conditions: 30 µM
T1 sequence (whole entry): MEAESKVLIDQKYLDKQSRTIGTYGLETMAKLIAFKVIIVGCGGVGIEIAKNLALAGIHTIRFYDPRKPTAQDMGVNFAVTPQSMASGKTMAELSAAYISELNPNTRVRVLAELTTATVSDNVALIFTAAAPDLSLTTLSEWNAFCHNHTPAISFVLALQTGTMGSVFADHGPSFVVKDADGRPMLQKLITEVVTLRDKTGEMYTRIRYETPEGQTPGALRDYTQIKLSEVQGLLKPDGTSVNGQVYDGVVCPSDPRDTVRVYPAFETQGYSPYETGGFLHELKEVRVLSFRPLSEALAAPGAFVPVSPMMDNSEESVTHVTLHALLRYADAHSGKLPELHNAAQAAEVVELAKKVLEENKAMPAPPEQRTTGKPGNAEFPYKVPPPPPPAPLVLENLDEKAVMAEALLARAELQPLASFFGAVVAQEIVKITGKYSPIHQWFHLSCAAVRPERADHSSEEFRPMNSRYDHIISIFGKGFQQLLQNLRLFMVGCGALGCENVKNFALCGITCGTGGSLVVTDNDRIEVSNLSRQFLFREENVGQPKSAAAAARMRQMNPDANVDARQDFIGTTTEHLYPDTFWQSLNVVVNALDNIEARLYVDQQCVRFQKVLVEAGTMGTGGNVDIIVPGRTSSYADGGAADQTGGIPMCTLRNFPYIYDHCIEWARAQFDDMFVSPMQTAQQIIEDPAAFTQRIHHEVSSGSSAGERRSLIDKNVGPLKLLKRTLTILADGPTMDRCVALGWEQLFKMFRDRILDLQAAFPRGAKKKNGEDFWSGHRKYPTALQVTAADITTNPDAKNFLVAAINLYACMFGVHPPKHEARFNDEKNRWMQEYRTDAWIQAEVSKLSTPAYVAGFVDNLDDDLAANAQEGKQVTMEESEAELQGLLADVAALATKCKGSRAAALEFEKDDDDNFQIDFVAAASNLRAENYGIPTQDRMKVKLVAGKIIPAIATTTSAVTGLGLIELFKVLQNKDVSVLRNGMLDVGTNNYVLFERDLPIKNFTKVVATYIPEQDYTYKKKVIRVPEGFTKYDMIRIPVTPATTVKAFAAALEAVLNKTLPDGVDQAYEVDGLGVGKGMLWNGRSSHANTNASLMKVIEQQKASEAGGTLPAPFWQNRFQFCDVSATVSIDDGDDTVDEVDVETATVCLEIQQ

[3] = molecular target: AMP-activated protein kinase, AMPK (Homo sapiens) (UniProt P54646+O43741+P54619+Q9UGJ0+Q9Y478+Q13131+Q9UGI9); assay: AMP-dependent Kinase enzyme assay. An in vitro enzyme assay that detects ADP turnover that is directly proportional to AMPK activity. This uses naive AMPK that is activated during the assay with MK-8722; assay type: functional; conditions: 30 µM
[4] = molecular target: Sialic acid-binding Ig-like lectin 9 (Homo sapiens) (UniProt Q9Y336); assay: Hs-Siglec9 ALPHAscreen SOP 20170721; conditions: 10 µM
Sequence of Sialic acid-binding Ig-like lectin 9 (Homo sapiens) (Q9Y336 whole entry): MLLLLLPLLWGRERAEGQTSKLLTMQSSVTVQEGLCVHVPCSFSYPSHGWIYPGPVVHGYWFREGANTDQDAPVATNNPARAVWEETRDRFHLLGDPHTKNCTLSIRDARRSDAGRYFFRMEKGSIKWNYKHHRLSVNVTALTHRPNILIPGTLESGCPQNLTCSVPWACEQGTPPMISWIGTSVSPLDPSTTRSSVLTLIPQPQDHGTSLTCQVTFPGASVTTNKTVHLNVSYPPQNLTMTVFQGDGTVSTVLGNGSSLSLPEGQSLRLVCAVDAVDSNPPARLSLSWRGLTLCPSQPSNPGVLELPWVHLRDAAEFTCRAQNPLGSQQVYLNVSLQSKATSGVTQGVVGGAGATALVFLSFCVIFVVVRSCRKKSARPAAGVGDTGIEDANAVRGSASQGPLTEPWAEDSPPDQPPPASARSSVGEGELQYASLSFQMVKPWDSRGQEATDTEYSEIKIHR

Trypanosoma cruzi = assay: Trypanosoma cruzi phosphomannomutase and mannose-1-phosphate guanylyltransferase assay; assay type: functional; conditions: 10 µM
[5] = molecular target: T2, Arginase-2, mitochondrial (Homo sapiens) (UniProt P78540); assay: in vitro enzyme assay to detect the production of urea directly proportional to the activity of Arginase II; assay type: functional; conditions: 33.3 µM; further: in the data most compounds retested in dose-response had high values
T2 sequence (whole entry): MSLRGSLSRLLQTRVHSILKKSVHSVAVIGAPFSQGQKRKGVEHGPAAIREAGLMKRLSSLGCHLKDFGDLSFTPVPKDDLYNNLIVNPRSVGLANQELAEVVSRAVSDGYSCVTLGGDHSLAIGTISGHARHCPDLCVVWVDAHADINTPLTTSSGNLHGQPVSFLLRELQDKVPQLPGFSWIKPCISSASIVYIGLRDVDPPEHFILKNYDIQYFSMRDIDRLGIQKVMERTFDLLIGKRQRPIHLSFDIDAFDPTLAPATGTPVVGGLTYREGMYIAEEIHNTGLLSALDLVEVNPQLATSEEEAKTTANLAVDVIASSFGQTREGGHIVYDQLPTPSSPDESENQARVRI

[6] = molecular target: T3, Proteasome subunit beta (Trypanosoma cruzi) (UniProt O96673); assay: Trypanosoma cruzi proteasome chymotrypsin-like activity (TcProtChymo) assay.; further: in the data most compounds retested in dose-response had high values; assay type: functional; conditions: 9.37 µM
T3 sequence (whole entry): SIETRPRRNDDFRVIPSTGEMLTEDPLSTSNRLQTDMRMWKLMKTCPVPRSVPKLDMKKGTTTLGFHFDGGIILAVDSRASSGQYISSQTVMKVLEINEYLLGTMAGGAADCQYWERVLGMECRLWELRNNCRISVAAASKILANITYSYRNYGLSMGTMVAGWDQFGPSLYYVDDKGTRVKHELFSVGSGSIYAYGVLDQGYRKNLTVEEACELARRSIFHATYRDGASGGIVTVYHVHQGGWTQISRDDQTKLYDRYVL

Homo sapiens = organism: Homo sapiens; assay: To identify inhibition of the IFN signalling (Jak-Stat) pathway via expression of an eGFP reporter gene under the control of an IFN-stimulated response element (ISRE) containing MxA promoter.; assay type: functional; conditions: 30 µM
[7] = molecular target: T4, Tyrosyl-tRNA synthetase, putative (Trypanosoma cruzi (strain CL Brener)) (UniProt Q4DSP6); assay: Trypanosoma cruzi tyrosyl tRNA synthetase (TcYRS) _High Tyrosine SOP; assay type: functional; conditions: 30 µM; further: in the data most compounds retested in dose-response had high values
T4 sequence (whole entry): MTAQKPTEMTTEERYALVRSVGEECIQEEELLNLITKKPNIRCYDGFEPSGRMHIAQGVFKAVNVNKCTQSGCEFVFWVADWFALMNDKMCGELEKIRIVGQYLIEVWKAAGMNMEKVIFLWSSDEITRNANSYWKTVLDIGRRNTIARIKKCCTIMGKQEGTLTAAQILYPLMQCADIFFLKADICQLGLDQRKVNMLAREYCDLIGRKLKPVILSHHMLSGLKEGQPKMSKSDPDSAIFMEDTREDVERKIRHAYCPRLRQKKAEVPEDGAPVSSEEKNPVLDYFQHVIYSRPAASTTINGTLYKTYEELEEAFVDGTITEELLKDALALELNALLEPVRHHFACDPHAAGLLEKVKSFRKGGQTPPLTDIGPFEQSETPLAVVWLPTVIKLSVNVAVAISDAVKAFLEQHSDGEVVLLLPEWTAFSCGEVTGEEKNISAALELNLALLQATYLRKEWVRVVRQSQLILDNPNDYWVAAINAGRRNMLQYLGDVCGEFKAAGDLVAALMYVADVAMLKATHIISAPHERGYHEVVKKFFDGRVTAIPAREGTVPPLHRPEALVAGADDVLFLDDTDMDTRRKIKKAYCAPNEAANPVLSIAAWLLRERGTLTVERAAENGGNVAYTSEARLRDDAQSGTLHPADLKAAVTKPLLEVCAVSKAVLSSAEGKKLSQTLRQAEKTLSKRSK

[8] = molecular target: T4, Tyrosyl-tRNA synthetase, putative (Trypanosoma cruzi (strain CL Brener)); assay: Trypanosoma cruzi tyrosyl tRNA synthetase (TcYRS) SOP; assay type: functional; conditions: 30 µM
[9] = molecular target: Chromo domain-containing protein 1 (Saccharomyces cerevisiae (strain ATCC 204508 / S288c) (Baker's yeast)) (UniProt P32657); assay: ScCHD-1 Enzyme Inhibition Assay; assay type: functional; conditions: 30 µM; further: in the data most compounds retested in dose-response had high values
Sequence of Chromo domain-containing protein 1 (Saccharomyces cerevisiae (strain ATCC 204508 / S288c) (Baker's yeast)) (P32657 whole entry, the tested form may be a part): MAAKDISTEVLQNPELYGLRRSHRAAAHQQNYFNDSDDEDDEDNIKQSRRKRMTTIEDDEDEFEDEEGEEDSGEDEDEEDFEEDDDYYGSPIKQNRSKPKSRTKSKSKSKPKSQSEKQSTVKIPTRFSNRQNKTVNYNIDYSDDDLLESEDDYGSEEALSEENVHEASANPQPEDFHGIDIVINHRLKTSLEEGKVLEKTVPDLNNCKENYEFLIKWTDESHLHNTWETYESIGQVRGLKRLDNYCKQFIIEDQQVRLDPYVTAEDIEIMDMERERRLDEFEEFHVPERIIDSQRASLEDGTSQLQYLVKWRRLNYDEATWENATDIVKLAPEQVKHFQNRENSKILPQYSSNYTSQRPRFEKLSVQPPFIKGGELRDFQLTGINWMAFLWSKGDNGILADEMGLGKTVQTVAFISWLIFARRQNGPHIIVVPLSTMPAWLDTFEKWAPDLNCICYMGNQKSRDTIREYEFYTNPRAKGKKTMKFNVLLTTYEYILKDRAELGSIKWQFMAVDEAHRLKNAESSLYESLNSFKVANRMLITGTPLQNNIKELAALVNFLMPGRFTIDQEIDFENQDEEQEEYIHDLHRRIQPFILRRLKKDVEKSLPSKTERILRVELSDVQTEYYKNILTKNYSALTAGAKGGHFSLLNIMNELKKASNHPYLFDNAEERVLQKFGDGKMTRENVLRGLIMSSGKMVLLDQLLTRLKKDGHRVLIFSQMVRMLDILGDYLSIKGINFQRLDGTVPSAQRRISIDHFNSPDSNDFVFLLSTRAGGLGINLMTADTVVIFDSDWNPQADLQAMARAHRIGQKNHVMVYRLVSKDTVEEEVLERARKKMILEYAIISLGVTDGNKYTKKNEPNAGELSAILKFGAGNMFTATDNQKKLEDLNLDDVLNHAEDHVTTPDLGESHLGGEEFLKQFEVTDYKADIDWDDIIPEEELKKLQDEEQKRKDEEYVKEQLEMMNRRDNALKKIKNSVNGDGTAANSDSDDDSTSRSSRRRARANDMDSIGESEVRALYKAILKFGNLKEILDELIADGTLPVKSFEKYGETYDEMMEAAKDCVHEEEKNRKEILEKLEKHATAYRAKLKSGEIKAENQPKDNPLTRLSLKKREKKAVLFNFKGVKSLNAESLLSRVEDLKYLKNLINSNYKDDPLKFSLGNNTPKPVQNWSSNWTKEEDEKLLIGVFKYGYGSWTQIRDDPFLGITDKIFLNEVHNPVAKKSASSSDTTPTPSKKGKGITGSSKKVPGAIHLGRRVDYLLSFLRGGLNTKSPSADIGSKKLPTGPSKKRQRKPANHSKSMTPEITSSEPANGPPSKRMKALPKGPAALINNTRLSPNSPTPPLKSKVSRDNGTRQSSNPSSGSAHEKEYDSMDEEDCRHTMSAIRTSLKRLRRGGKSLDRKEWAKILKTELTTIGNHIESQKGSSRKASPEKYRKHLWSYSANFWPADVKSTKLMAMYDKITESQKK

Sequence of Protein translocase subunit SecA (Escherichia coli (strain K12)) (P10408 whole entry): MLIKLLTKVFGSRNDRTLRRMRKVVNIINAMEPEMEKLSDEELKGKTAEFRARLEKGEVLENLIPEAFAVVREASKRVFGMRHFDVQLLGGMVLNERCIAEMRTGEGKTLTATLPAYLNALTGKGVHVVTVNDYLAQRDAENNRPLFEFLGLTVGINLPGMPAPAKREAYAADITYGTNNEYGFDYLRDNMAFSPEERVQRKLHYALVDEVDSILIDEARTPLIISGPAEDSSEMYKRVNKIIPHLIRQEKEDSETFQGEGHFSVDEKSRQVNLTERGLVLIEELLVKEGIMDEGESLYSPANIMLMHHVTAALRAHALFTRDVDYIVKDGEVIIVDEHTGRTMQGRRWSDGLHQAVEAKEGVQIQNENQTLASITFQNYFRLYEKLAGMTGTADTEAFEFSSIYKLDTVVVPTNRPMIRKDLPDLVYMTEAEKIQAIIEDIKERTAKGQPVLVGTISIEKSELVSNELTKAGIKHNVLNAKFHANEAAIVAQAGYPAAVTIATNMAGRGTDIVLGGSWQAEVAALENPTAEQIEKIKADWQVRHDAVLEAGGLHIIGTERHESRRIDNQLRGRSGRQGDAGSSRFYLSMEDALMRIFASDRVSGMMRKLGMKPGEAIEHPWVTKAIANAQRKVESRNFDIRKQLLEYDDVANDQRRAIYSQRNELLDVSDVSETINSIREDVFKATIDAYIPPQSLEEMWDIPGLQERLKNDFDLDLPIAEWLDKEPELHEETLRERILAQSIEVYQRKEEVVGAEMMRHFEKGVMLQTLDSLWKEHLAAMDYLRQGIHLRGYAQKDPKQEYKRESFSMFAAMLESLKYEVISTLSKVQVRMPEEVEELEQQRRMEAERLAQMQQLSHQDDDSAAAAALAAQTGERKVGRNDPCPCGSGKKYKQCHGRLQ

| SMILES | Percent Effect [1] [%] | Percent Effect [2] [%] | Percent Effect [3] [%] | Percent Effect [4] [%] | Percent Effect (Trypanosoma cruzi) [%] | Percent Effect [5] [%] | Percent Effect [6] [%] | Percent Effect (Homo sapiens) [%] | Percent Effect [7] [%] | Percent Effect [8] [%] | Percent Effect [9] [%] |
| --- | --- | --- | --- | --- | --- | --- | --- | --- | --- | --- | --- |
| O=C(NCCCOCC1CC1)Nc1cccnc1N1CCOCC1 | -3.08 | 2.7 | -5.79 | 0.4 | -5.27 | -1.67 | 21.1 | 10.8 | -21.8 | 3.66 | 14.9 |
| CC(C)c1nn(C)c(N2CCOCC2)c1CN[C@H](C)CO | -5.92 | 7.89 | -9.46 | -5.12 | -1.96 | 1.44 | 3.3 | -5.23 | 5.42 | 6.17 | -4.66 |
| O=C(Cn1nc(-c2ccc(F)cc2)oc1=O)Nc1ccccc1 | 0.224 | 21.1 | -0.861 | -9.34 | 3.01 | -2.3 | 21.6 | 7.21 | 6.37 | 21.9 | -11.6 |
| CN(C)C(=O)c1ccc(CNC(=O)NCCN(C)C2CCCC2)cc1 | -0.464 | 16.2 | -9.52 | -5.04 | -3.87 | -2.81 | 5.41 | 22.8 | 7.39 | 18.5 | -6.9 |
| O=C(O)C1(Cc2ccccc2Cl)CCN(c2ncccc2F)CC1 | -0.132 | 5.41 | -2.78 | 5.67 | 1.54 | 1.91 | 19.5 | 7.74 | 6.88 | 2.44 | -3.4 |
| CC1CN(CC(=O)Nc2nncs2)CCN1c1nccs1 (configuration not stated) | 1.26 | 8.11 | -4.77 | -8.19 | -5.29 | 0.924 | 16.5 | 25.9 | 4.95 | 18.3 | -4.83 |
| Nc1nc(C2CCN(C(=O)c3cscn3)CC2)cs1 | -2.59 | 10.7 | 8.2 | -2.11 | -3.15 | -3.03 | 3.96 | 18.2 | 3.19 | 11.5 | -5.08 |
| Cc1cnn(CC2CCCCN2CC(=O)NCc2ccccn2)c1 (configuration not stated) | -2.64 | -2.63 | 6.62 | 0.337 | 7.11 | -1.18 | 17.4 | -2.67 | 5.32 | 5.2 | -0.694 |
| COc1ncccc1NC(=O)N1CCC(CNC(C)=O)CC1 | -3.02 | 5.33 | -2.93 | 4.72 | 3.02 | 3.12 | 7.5 | 20.5 | 4.92 | 13.6 | -8 |
| CCS(=O)(=O)N1CCC2(CC(=O)N(c3cccc(C)c3)C2)C1 (configuration not stated) | -2.42 | 8 | -0.745 | 0.841 | 1.54 | -48.9 | 8.21 | -25.8 | 8.33 | 27.5 | -6.79 |
| Cc1noc(C)c1CNCC1CCN(CC(O)c2ccccc2)CC1 (configuration not stated) | -1.37 | 11.4 | -4.26 | 6.03 | -1.54 | -1.5 | 9.09 | -17.5 | 4.17 | 17.7 | -18 |
| COc1cc(C)nc(N2CCN(C(=O)CCc3nccs3)CC2)n1 | -6.4 | 0 | 2.65 | 3.42 | -5.6 | -3.33 | 14.5 | 30.1 | -2.65 | 2.44 | -4.19 |
| CC(NC(=O)NCCNc1ncccn1)c1cccs1 (configuration not stated) | -2.16 | 31.2 | 32.1 | 6.3 | 7.12 | -2.49 | 4.9 | 12.3 | 8.74 | 24.4 | -9.75 |
| CN1CCOC(CN(C(=O)CC2CCCC2)c2nccs2)C1 (configuration not stated) | -0.692 | 0 | 6.23 | 8.01 | 0.464 | -4.25 | -2.69 | 7.78 | -3.96 | -6.1 | 2.72 |
| Cc1oncc1C(=O)N1CCC2(CCN(Cc3ccccn3)C2=O)C1 (configuration not stated) | -5.3 | -2.74 | -0.544 | 4.81 | -2.78 | -3.19 | 8.82 | 15.6 | 2.08 | 1.24 | -0.071 |
| O=C(CCc1cscn1)N1CCCC1c1noc(C2CC2)n1 (configuration not stated) | -5.78 | 16.2 | -11.8 | 6.15 | -1.42 | -2 | 11.3 | 6.02 | 12.3 | 16.1 | -5.15 |
| CNC(=O)C1Cn2ccnc2C2(CCN(Cc3cccc(C)n3)CC2)O1 (configuration not stated) | -2.65 | 2.7 | 2.26 | -4.02 | -6.35 | -8.6 | 9.41 | 0.488 | 4.32 | 10.3 | 0.265 |
| CCn1cc(NC(=O)NCC(C)O)cn1 (configuration not stated) | -0.762 | 17.7 | -8.6 | -3.54 | -0.85 | 4.18 | 5.65 | 1.36 | 8.37 | -24.1 | -7.2 |
| c1ccc(N2CCCC3(COCCN(c4nccs4)C3)C2)nc1 (configuration not stated) | 0.192 | 0 | -5.45 | 16.4 | 11.7 | 0.399 | 16 | 31.6 | 16.7 | 23.5 | 10.7 |
| O=c1[nH]c2nc(N3CCSCC3)ncc2c(=O)n1-c1cccc(F)c1 | -3.04 | 7.89 | 7.15 | -1.69 | -1.46 | 5.92 | 15.4 | 9.74 | 3.19 | 10.4 | -0.88 |
| Cc1cc(NC(=O)CN2CCc3cnc(C)nc3C2)on1 | -3.81 | 5.26 | -27.9 | 2.68 | 7.75 | 1.8 | 9.39 | -5.85 | 8.37 | 16.1 | -7.97 |
| COc1ccc(CC(=O)N2CCCC2Cn2cccn2)cc1F (configuration not stated) | -2.59 | 2.63 | -8.2 | 6.06 | -2.52 | 1.44 | 2.12 | -12.5 | -0.493 | 1.24 | -2.17 |
